TDP1 cell noCPT = qHTS for Inhibitors of human tyrosyl-DNA phosphodiesterase 1 (TDP1): qHTS in cells in absence of CPT | DT40 Tdp1-/- hTDP1 cells, no CPT, ATP luminescence, 48 h | hit rate 15% among 420,000 | Potency, µM (top dose mostly 46.2 µM), actives largely listed as inhibitors; note: nearly all actives have a fitted effect of over 55% in size
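Growth kinetics read by CellTiter-Glo luminescence after ≥48 hr at 37 °C. Cells: DT40 Tdp1-/- stably carrying human TDP1, 400 per well, compound exposure in the absence of CPT (DMSO vehicle).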
VP16 counter = inhibits Gal4-VP16 luciferase reporter, ROR gamma counter-screen | Drosophila S2 Gal4-VP16 UAS-luciferase, luminescence, 20 h | Potency, µM (series often up to 53.6 µM), actives largely listed as inhibitors | hit rate 3.5% among 310,000;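 note: Gal4-VP16 expression switched on by copper sulfate through the metallothionein promoter; nearly all actives have a fitted effect of over 50% in size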
IL1B secr inh = blocks inflammasome-driven IL-1 beta release | THP-1 LPS/ATP IL-1B secretion, AlphaLISA, 16 h; stronger effect = lower value | activity change, % at 57.5 µM | hit rate 4.7% among 360,000; in the data active = activity change below about -50%; inconclusive = mostly about -30% to -49%
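Secreted IL-1B measured by AlphaLISA bead assay after 16 h compound exposure of THP-1 cells; compounds (final up to 57.5 uM) added 1 h before LPS (250 ng/mL) and ATP (1.25 mM) stimulation; lower signal means less secretion.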
TDP1 cell CPT = growth inhibition of DT40 Tdp1-/-;hTDP1 cells with camptothecin (screen for TDP1 inhibitors). Potency, µM (titrated, usually from 46.2 µM), most hits filed as inhibitors. hit rate 12% among 420,000. AID 686979. chicken DT40 Tdp1-/-;hTDP1 cells + 20 nM CPT, ATP luminescence, 48 h; note: nearly all actives have a fitted effect of over 55% in size
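Cell growth measured by CellTiter-Glo luminescence after a minimum 48 h, 37 C compound exposure with 20 nM CPT in Tdp1-knockout DT40 cells stably expressing hTDP1, seeded 400/well; qHTS titration format.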
LDHA inh = inhibitors of human lactate dehydrogenase A; P00338; purified LDHA, NADH/diaphorase-resazurin fluorescence; stronger effect = lower value; activity change, % (values are at about 110 or 230 µM); hit rate 0.15% among 480,000; in the data active = activity change below about -30%; inconclusive = mostly about -25% to -30%
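Enzyme activity of human lactate dehydrogenase 5 (2 nM; 0.06 mM NADH, 0.2 mM pyruvate, 5 min, RT) is measured via a resazurin/diaphorase fluorescence readout of residual NADH.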
RORg inh = blocks mouse ROR gamma transcriptional activity | Drosophila S2 Gal4-RORgamma UAS-luciferase reporter, 20 h | Potency, µM (highest dose often 53.6 µM), usual class: inhibitors | hit rate 5.4% among 310,000; note: nearly all actives have a fitted effect of over 60% in size
Target sequence (P51450 whole entry, looked up, the tested form may be a part): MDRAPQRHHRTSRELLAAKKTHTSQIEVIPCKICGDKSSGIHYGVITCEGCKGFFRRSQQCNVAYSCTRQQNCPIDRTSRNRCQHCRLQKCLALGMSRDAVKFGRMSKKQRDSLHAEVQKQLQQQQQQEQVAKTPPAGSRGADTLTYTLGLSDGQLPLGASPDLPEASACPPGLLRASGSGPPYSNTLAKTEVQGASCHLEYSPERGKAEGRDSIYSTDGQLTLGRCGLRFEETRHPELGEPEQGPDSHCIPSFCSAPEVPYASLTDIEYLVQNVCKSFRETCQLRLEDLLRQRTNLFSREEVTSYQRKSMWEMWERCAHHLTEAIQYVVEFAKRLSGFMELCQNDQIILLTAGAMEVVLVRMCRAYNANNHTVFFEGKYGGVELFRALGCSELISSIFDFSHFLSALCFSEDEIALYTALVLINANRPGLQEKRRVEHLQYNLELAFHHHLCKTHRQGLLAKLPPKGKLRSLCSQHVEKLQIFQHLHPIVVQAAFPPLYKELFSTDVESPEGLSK
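Using a luciferase readout, inhibitors were identified by reduced reporter activity in Drosophila cells coexpressing a copper-inducible Gal4–ROR gamma fusion and UAS-driven Photinus luciferase, incubated 20 hr after 700 uM copper sulfate.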
Large screens that a line does not name were inactive. Sampled rows, rich in hits. Any-hit rate of the full collection: about 18%. Unless noted, calls come from the whole dose curve; as a rule, active = well fitted curve in the direction sought with a large enough effect; inconclusive = small, poorly fitted or top-dose-only effect, or another doubt; inactive = no such curve, though single readings can be large; an effect the other way counts as inactive or inconclusive.

FC(F)(F)c1cc(Nc2ccccc2)nc(-c2ccccn2)n1	TDP1 cell noCPT 25.9µM, VP16 counter 4.47µM, TDP1 cell CPT inconclusive, RORg inh 2µM
CSc1ccc(S(=O)(=O)Nc2ccccc2C(=O)N2CCOCC2)cc1	none
Cc1cc(C(=O)OCC(=O)NCc2ccco2)c(C)n1-c1ccc(F)cc1	TDP1 cell noCPT 0.82µM, TDP1 cell CPT 0.651µM
Cc1ccc2nc(C)c(C(=O)N(C)C(C)c3ccccc3)cc2c1 (stereo not drawn)	none (no result: TDP1 cell noCPT, VP16 counter, IL1B secr inh, TDP1 cell CPT, RORg inh)
Cc1[nH]nc(Nc2ccccc2)c1[N+](=O)[O-]	none
COc1cc(C2C(C#N)=C(C)NC3=C2C(=O)c2ccccc23)cc(OC)c1OC (stereo not drawn)	TDP1 cell noCPT 0.58µM, TDP1 cell CPT 1µM
Cc1ccc2oc(-c3ccc(NC(=O)c4cccc(F)c4)cc3)nc2c1	none (no result: TDP1 cell noCPT, VP16 counter, IL1B secr inh, TDP1 cell CPT, RORg inh)
CNC(=O)/C=C1\NC(C)(C)Cc2c1ccc1ccccc21	TDP1 cell noCPT 20.6µM, IL1B secr inh -67.2, TDP1 cell CPT 20.6µM
O=C(O)c1cc(NN=C2CCN(Cc3ccccc3)CC2)ccc1Cl	none
Cc1ccc(-c2nc3ccccc3o2)cc1NC(=S)NC(=O)c1cc2ccccc2o1	TDP1 cell noCPT 15µM, VP16 counter inconclusive, TDP1 cell CPT 15µM, RORg inh inconclusive
CC(=O)C1=C(C)NC(SCC(=O)c2ccc(F)cc2)=C(C#N)C1CC(C)C (stereo not drawn)	TDP1 cell noCPT inconclusive, VP16 counter 7.1µM, TDP1 cell CPT inconclusive, RORg inh 5.6µM
N#CC(Cc1cccc(CC(C#N)(c2ccccc2)c2ccccc2)c1)(c1ccccc1)c1ccccc1	TDP1 cell noCPT 4.1µM, TDP1 cell CPT 3.3µM
COc1ccc2nc(C)c(C(=O)NCc3cccnc3-n3cccn3)cc2c1	none (no result: TDP1 cell noCPT, VP16 counter, IL1B secr inh, TDP1 cell CPT, RORg inh)
CSc1nc2ccc(Nc3nc(N4CCOCC4)nc(N4CCOCC4)n3)cc2s1	TDP1 cell noCPT 16.4µM, TDP1 cell CPT 23.1µM, RORg inh inconclusive (no result: VP16 counter, IL1B secr inh)
CC(C)(C)c1ccc(CS(=O)Cc2ccc(Cl)cc2)cc1 (stereo not drawn)	none (no result: TDP1 cell noCPT, VP16 counter, IL1B secr inh, TDP1 cell CPT, RORg inh)
CCCCn1nc(C(=O)Nc2nc(C)cs2)c2ccccc2c1=O	none (no result: TDP1 cell noCPT, VP16 counter, IL1B secr inh, TDP1 cell CPT, RORg inh)
CC(C)N(Cc1cnn(C)c1)S(=O)(=O)c1ccc(F)c(F)c1	none (no result: TDP1 cell noCPT, VP16 counter, IL1B secr inh, TDP1 cell CPT, RORg inh)
COc1ccc(C(C)(O)c2nc(-c3ccc(OC)c(OC)c3)cs2)cc1 (stereo not drawn)	TDP1 cell noCPT inconclusive, TDP1 cell CPT 23.1µM (no result: VP16 counter, RORg inh)
Cc1cccc(/C=N/n2c(-c3ccccc3)n[nH]c2=S)c1O	VP16 counter inconclusive
CCOc1ccc(-c2n[nH]c(C)c2Oc2ccc(OC)cc2)c(O)c1	TDP1 cell noCPT 10µM, VP16 counter 5µM, TDP1 cell CPT 21µM, RORg inh 2.2µM
Cc1cc(C)c(NC(=O)CSc2cn(CC(=O)N3CCOCC3)c3ccccc23)c(C)c1	none (no result: VP16 counter, IL1B secr inh, RORg inh)
COc1ccc(C(=O)NCc2ccc3c(c2)CCN3C(=O)c2ccc(Cl)cc2)c(OC)c1	TDP1 cell noCPT 18µM, TDP1 cell CPT 18µM (no result: VP16 counter, IL1B secr inh, RORg inh)
Cc1ccc(/C=N/n2c(-c3ccc(Cl)cc3)n[nH]c2=S)s1	TDP1 cell noCPT 16.4µM, TDP1 cell CPT inconclusive, RORg inh 1.41µM
Cc1ccc(C(=O)NCc2ccccc2)cc1NC(=O)c1nsc2ccccc12	TDP1 cell noCPT 16µM, TDP1 cell CPT inconclusive (no result: VP16 counter, IL1B secr inh, RORg inh)
COCCNC(=O)c1cc(-c2ccccc2OC)on1	TDP1 cell noCPT 11.6µM, TDP1 cell CPT 10.3µM
COc1ccccc1NC(=O)CN1CCN(CC(=O)Nc2ccc(S(N)(=O)=O)cc2)CC1	TDP1 cell noCPT 13µM, TDP1 cell CPT inconclusive
CCC(C(=O)Nc1nnc(CC2CCCC2)s1)c1ccccc1 (stereo not drawn)	none (no result: TDP1 cell noCPT, VP16 counter, IL1B secr inh, TDP1 cell CPT, RORg inh)
Cc1cccc(-c2nc3c4ccccc4n(Cc4cccc(Cl)c4)c(=O)n3n2)c1	TDP1 cell noCPT 10.3µM, TDP1 cell CPT 20.6µM (no result: VP16 counter, IL1B secr inh, RORg inh)

Screens (PubChem)
